# PubChem BioAssay AID2797 (The Scripps Research Institute Molecular Screening Center, 2010)
# Where “and” joins values, the source holds several entries; their conditions need not be identical. Equal entries are not always repeated. Out of some 320,000 compounds screened, about 820 (0.26%) were called active. The sample holds actives, similar compounds and a random draw of the others, so the mix is not that of the screen.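 The calls were made as follows: active = activation above the mean activation of all tested compounds plus 3 SD, per screening run (cut at about 20% in these data); inactive = the rest.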
# Target: Vasopressin V1a receptor (Homo sapiens) (UniProt P37288)
# Sequence (P37288 whole entry, looked up): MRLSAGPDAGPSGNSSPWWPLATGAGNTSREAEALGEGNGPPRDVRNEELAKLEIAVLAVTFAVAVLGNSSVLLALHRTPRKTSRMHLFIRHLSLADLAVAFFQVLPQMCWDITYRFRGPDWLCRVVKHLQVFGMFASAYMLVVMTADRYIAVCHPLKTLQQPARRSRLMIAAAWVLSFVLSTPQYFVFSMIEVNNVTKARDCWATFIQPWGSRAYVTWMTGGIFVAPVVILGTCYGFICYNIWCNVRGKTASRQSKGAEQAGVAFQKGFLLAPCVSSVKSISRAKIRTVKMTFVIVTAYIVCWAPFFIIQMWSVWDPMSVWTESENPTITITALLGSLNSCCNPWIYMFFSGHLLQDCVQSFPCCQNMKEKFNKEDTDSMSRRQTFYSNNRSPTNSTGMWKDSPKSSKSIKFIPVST
# Assay: V1R activation via calcium rise – fluorescence, CHO-V1R cells, counter-screen for OXTR agonist project, primary screen (AID 2797);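 also: signal is peak over basal fluorescence ratio across a 100 second FLIPR read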
# Details: Fluo-8 calcium fluorescence, agonist mode, at 3 µM, hits give high values, 0% DMSO, 100% 3 nM vasopressin
row,Structure (SMILES),activation
1,CN(C(=O)COC(=O)c1ccc(Br)o1)c1c(N)n(Cc2ccccc2)c(=O)[nH]c1=O,-0.45% (inactive)
2,NC(=O)c1cc2ccccc2o/c1=N/NC(=O)c1cccc(F)c1,1.54% (inactive)
3,COc1ccc(C(=O)NC(=S)NNC(=O)CCc2ccccc2)cc1,37.5% (active)
4,Cc1ccc(C(=O)Nc2sc(Cc3ccc4c(c3)OCO4)c(C)c2C(N)=O)cc1,-0.01% (inactive)
5,O=C(c1ccccc1)c1ccc(OCC(O)CN2CCCC2)cc1 (centres undefined),22.4% (active)
6,CCn1c(C(C)C)n[nH]c1=S,0.69% (inactive)
7,CN(C(=O)CN(CCO)CC(=O)N(C)C(C)(C)Cc1ccccc1)C(C)(C)Cc1ccccc1,53.5% (active)
8,O=C(CCCN=C1NS(=O)(=O)c2ccccc21)OCC(=O)c1ccc(F)c(F)c1,22.6% (active)
9,S=c1nccc(-c2cc(Cl)sc2Cl)[nH]1,0.23% (inactive)
10,Cc1ccc(NC(=S)NC(=O)c2ccc(-c3ccccc3)cc2)cc1,0.62% (inactive)
11,CCOC(=O)N1CCN(C(=O)CSc2nc(=O)n3cccc(C)c3n2)CC1,-0.26% (inactive)
12,Cc1nc(C(=O)Nc2ccc(Cl)cc2)sc1C1(C)CC(c2ccccc2)=NO1 (centres undefined),1.86% (inactive)
13,CCOC(=O)c1c(NC(=O)CSc2nnc(CNc3ccc(C)cc3C)o2)sc(C)c1C,0.01% (inactive)
14,O=C(NCCc1nnc2ccc(SCC(=O)N3CCOCC3)nn12)c1ccccc1,-0.68% (inactive)
15,CCC(C)(C)C1CCC(=NNC(=O)c2ccc(Br)o2)CC1 (centres undefined),0.08% (inactive)
16,CCS(=O)(=O)c1ccc(O)c(NC(=O)COc2ccc(Cl)cc2)c1,3.1% (inactive)
17,CC/C(=N\NC(=O)c1ccccc1Cl)c1ccc(Br)s1,0.56% (inactive)
18,COc1ccc(C2C(C#N)=C(N)N(c3ncn[nH]3)C3=C2C(=O)CCC3)cc1 (centres undefined),1.11% (inactive)
19,O=C(/C=C/c1ccc2c(c1)OCCO2)c1ccc(O)cc1,1.07% (inactive)
20,Fc1ccc(COc2ccc(-c3nnco3)cc2)cc1,0.56% (inactive)
21,O=C(NCC(=O)N1CCC2(CC1)NCCc1[nH]cnc12)c1ccc(Br)cc1,-0.07% (inactive)
22,O=C(/C=C/c1ccc(OCc2c(F)cccc2Cl)cc1)N1CCOCC1,2.69% (inactive)
23,COc1cc(OC)c(-n2c(C)cc(C=O)c2C)cc1Cl,-0.41% (inactive)
24,Cc1cc(C)cc(OCC(=O)NC(C)c2ccccc2)c1 (centres undefined),-1.15% (inactive)

row,Structure (SMILES),activation
1,CC(C)C(=O)Nc1cccc(NC(=S)NC(=O)C(c2ccccc2)c2ccccc2)c1,6.96% (inactive)
2,Fc1cccc(Cl)c1COc1ccc(-c2nnco2)cc1,25.1% (active)
3,Cc1cccc(-c2nc3ccccc3c(=O)n2NC(=O)Cc2ccc(Cl)cc2)c1,4.01% (inactive)
4,CCCN(CC1COc2ccccc2O1)C(=S)Nc1ccc(C)cc1 (centres undefined),-0.74% (inactive)
5,CC1CCc2[nH]c3ccc(C(=O)N(C)CC(=O)Nc4cccc(F)c4)cc3c2C1 (centres undefined),0.41% (inactive)
6,CCN(CC)C(=O)N(CC)Cc1ccccc1,0.23% (inactive)
7,COc1ccc(C(=O)NC(=S)NC2CCCCC2)cc1,-0.74% (inactive)
8,COc1ccc(OC)c(NC(=O)COC(=O)Cc2ccsc2)c1,-0.12% (inactive)
9,CC(C)CC1(C)NC(=O)N(CC(=O)Nc2ccc3c(c2)OCCO3)C1=O (centres undefined),1.53% (inactive)
10,CCOC(=O)C1(C)NC(c2ccco2)C2C(=O)N(c3ccccc3)C(=O)C21 (centres undefined),3.3% (inactive)
11,CC(C)c1cc(NCc2ccccn2)n2c(nc3ccccc32)c1C#N,-0.18% (inactive)
12,Cc1cc(C(=O)CC#N)c(C)n1-c1c(C)n(C)n(-c2ccccc2)c1=O,1.66% (inactive)
13,COc1ccc(C(=O)NC(=S)NNC(=O)c2c(-c3ccccc3)noc2C)cc1,70.5% (active)
14,Cc1nn(C)cc1C(=O)c1ccccc1,0.77% (inactive)
15,COc1cccc(C(=O)Nc2cc3c(cc2Br)OCCCO3)c1,-1.23% (inactive)
16,Cc1cc(OCc2ccc(C(=O)Nc3ccc(C(=O)O)cc3)o2)ccc1Cl,2.11% (inactive)
17,O=C(O)c1ccc2c3c(cccc13)C(=O)N(OS(=O)(=O)c1ccccc1)C2=O,0.24% (inactive)
18,CCCN(CCC)CCCNC(=O)CNC(=O)c1nn(-c2ccc(OC)cc2)c(=O)c2ccccc12,2.99% (inactive)
19,CCOC(=O)CC1C(=O)NCCN1c1nc2c(C)cccn2c(=O)c1/C=C1\SC(=S)N(C(C)CC)C1=O (centres undefined),34% (active)
20,CCN(CC)c1ccc(C(=O)Nn2c(C)nc3ccccc3c2=O)cc1,6.78% (inactive)
21,NC(N)=Nc1nc2ccc(Br)cc2c(=O)[nH]1,0.39% (inactive)
22,Cc1ccc(CNC(=O)c2ccc3c(c2)S(=O)(=O)c2ccccc2C3=O)cc1,-0.95% (inactive)
23,O=C1CCCN2N=C(SCC(=O)Nc3ccc(Br)cc3)SC2=N1,8.83% (inactive)
24,CCCc1ccc(OCC(=O)NNC(=S)NC(=O)c2ccco2)cc1,19.5% (inactive)

row,Structure (SMILES),activation
1,CCOC(=O)N/N=C1\CC(C)S(=O)(=O)c2ccc(Cl)cc21 (centres undefined),-1.51% (inactive)
2,Cc1nc2c(ncn2-c2ccccc2)c(=O)n1NC(=O)CN1CCCC1,0.46% (inactive)
3,COc1cc(NS(=O)(=O)c2ccc(NC(=S)NC(=O)c3ccccc3)cc2)nc(OC)n1,-0.14% (inactive)
4,CN(C)c1ccc(/C=C2\NC(=S)N(Cc3ccccc3)C2=O)cc1,70.8% (active)
5,O=C(COc1ccc(Cl)cc1)NC(=S)Nc1ccccc1N1CCOCC1,3.48% (inactive)
6,CCN1CCN(c2sc(S(C)(=O)=O)nc2S(=O)(=O)c2ccc(Cl)cc2)CC1,0.09% (inactive)
7,CC1(C)OC(=O)C(=CSc2ccc(C(C)(C)C)cc2)C(=O)O1,1% (inactive)
8,CC(C)=CCCC(C)CN1CCC(n2nccc2NC(=O)c2ccccc2)CC1 (centres undefined),0.01% (inactive)
9,O=C(NC(=S)Nc1ccccc1N1CCCCC1)c1ccc(F)cc1,-0.81% (inactive)
10,CCc1noc(C)c1C(=O)NNC(=O)c1ccc(F)cc1,0.87% (inactive)
11,CCN(CC)c1ccc(/C=N/NC(=O)c2cnccn2)c(O)c1,20.8% (active)
12,O=C(Nc1ccc2c(c1)OCCO2)c1cnccn1,-0.23% (inactive)
13,CCOC(=O)C1=C(CC)Nc2ccccc2N=C1NC(=O)c1cccc(S(=O)(=O)N2CCCC2)c1,-0.11% (inactive)
14,COCC(=O)N1CCc2ccc(NC(=O)c3ccccc3Cl)cc2C1,1.09% (inactive)
15,CCN(CC)c1ccc2cc(C(N)=O)/c(=N\NC(=O)c3ccncc3)oc2c1,27.3% (active)
16,O=C(N1CCCC1)C12CC3CC(C1)CC(C(=O)N1CCCC1)(C3)C2,-0.17% (inactive)
17,c1ccc2c(c1)OCC(CNc1ncnc3nc[nH]c13)O2 (centres undefined),102% (active)
18,N#CC1(NC(=O)COC(=O)CCN=C2NS(=O)(=O)c3ccccc32)CCCCC1,0.74% (inactive)
19,OCCN(Cc1ccccc1)Cc1ccc(Cl)cc1,0.58% (inactive)
20,CC1(C)SC2C(NC(=O)COc3ccccc3)C(=O)N2C1C(=O)O (centres undefined),0.91% (inactive) and -0.17% (inactive)
21,CCOc1ccc(C(=O)Nc2ccc(S(=O)(=O)NCC3CCCO3)cc2)cc1OCC (centres undefined),1.35% (inactive)
22,Cc1ccc(CNC(=O)c2cccc3c2C(=O)c2ccc(N4CCC(C)CC4)cc2S3(=O)=O)cc1,49.5% (active)
23,Cc1onc(-c2ccccc2)c1C(=O)Nc1ccccc1C#N,-1.51% (inactive)
24,O=C(CN1CCN(c2cccc(Cl)c2)CC1)Nc1ccc(S(=O)(=O)N2CCOCC2)cc1,26.1% (active)

row,Structure (SMILES),activation
1,COc1ccccc1C1=CC(=O)CCC1,-0.32% (inactive)
2,CCC(C)NC(=O)N[C@@H](CCSC)C(=O)O (some centres undefined),0.54% (inactive)
3,NS(=O)(=O)c1ccc(NC(=O)COC(=O)C2(c3ccc(F)cc3)CCCC2)cc1,10.2% (inactive)
4,Cc1nc2scc(-c3cccs3)c2c(=O)n1N,-0.59% (inactive)
5,CC(C)c1nc(SCC(=O)Nc2cccc(C(=O)O)c2)c2c3c(sc2n1)CCCC3,6.28% (inactive)
6,O=C(NNC(=O)c1ccccc1[N+](=O)[O-])Nc1ccccc1C(F)(F)F,0.06% (inactive)
7,N#CCN(C(=O)COC(=O)C1CC2CCCC(C1)C2=O)c1ccccc1 (centres undefined),-0.11% (inactive)
8,Cc1ccc(C(=O)Oc2ccc(C(=S)N3CCOCC3)cc2)cc1,1.56% (inactive)
9,CN(c1ccccc1)c1ccc(/C=c2\s/c(=C(/C#N)C(=O)C(C)(C)C)n(Cc3ccco3)c2=O)cc1,28% (active)
10,CCCCC(=O)NNC(=S)NC(=O)C(c1ccccc1)c1ccccc1,73.7% (active)
11,CC(=O)Nc1ccccc1Sc1ccc2c3c(cccc13)C(=O)N(c1ccc(C)cc1)C2=O,0.04% (inactive)
12,Cc1cnc(C(=O)OCc2c(C)cc(C(C)(C)C)cc2C)cn1,-0.09% (inactive)
13,COc1ccc(C(=O)NNC(=S)NC(=O)c2ccccc2)cc1,60% (active)
14,C[C@H](NC(=O)c1nc[nH]c1C(=O)NCC(=O)OC(C)(C)C)c1ccccc1,-0.3% (inactive)
15,CN1C(=O)c2cccc3c(N)ccc(c23)C1=O,133% (active)
16,Brc1ccc(C2=CC(c3ccco3)n3ncnc3N2)cc1 (centres undefined),9.25% (inactive)
17,CC1(C)S[C@@H]2[C@H](N=CN3CCCCCC3)C(=O)N2[C@H]1C(=O)O,21.6% (active)
18,CC(C)(C)S(=O)(=O)c1ccccc1-c1noc(-c2ccccc2)c1C(N)=O,0.13% (inactive)
19,CCOP1(=O)C=C(C(C)(C)C)OC1c1ccc(F)cc1 (centres undefined),0.37% (inactive)
20,COc1ccccc1NC(=O)Nc1nc(CC(=O)Nc2ccccc2F)cs1,-0.76% (inactive)
21,Cc1ccc(N(C(=O)c2snc(C(N)=O)c2N)C(C(=O)NCC2CCCO2)c2c[nH]c3ccccc23)cc1 (centres undefined),2.4% (inactive)
22,C=CCOc1cccc(C2C(C(=O)c3ccc(C)o3)=C(O)C(=O)N2c2nnc(C)s2)c1 (centres undefined),78.1% (active)
